Pf growth 48h = Primary qHTS for delayed death inhibitors of the malarial parasite plastid, 48 hour incubation | P. falciparum luciferase growth in erythrocytes, 48 h | Potency, µM (series often up to 28.7 µM), hits mostly inhibitors | actives 5.9% (n = 310,000) | AID 504832, 2011
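First compound was added to culture medium, then infected red cells at 0.1% parasitemia and 2% hematocrit (final). After incubation at 37 C under 5% CO2, luciferase detection reagent was dispensed and light output recorded.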
SARS PLpro yeast = qHTS of Yeast-based Assay for SARS-CoV PLP; S. cerevisiae expressing SARS-CoV PLpro, growth rescue; Potency, µM (highest dose often 32.9 µM), most hits filed as activators; actives 0.19% (n = 330,000); AID 485353, 2010; calls by dose curve; further: nearly all actives have a fitted effect of over 55% in size
Shiga inhibitor = A qHTS for Small Molecule Inhibitors of Shiga Toxin. inhibition, % at 38.7 µM. Vero cells, Shiga toxin protein synthesis inhibition reporter. actives 9.2% (n = 290,000); in the data active means inhibition mostly above about 28%, no sharp cut-off; inactive means mostly below about 43%
CHX counter = Cycloheximide Counterscreen for Small Molecule Inhibitors of Shiga Toxin | cell reporter, cycloheximide protein synthesis inhibition counterscreen | max response, % | actives 12% (n = 300,000) | AID 2314, 2010; in the data active means max response mostly above about 13%, no sharp cut-off; inactive means mostly below about 14%; further: read at 38.3 µM for the half of the compounds with a filed dose
AMA1-RON2 inh = qHTS for Inhibitors of AMA1-RON; Towards Development of Antimalarial Drug Lead: Primary Screen | AlphaScreen AMA1-biotinylated RON2 peptide binding | Potency, µM (series often up to 58.2 µM), most hits filed as inhibitors | actives 0.2% (n = 360,000) | AID 720542, 2013; further: nearly all actives have a fitted effect of over 45% in size
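AMA1 (3D7) with his tag at 25 nM final met compounds first, then biotinylated RON2 peptide at 25 nM; detection used donor plus acceptor beads, 10 µg/mL apiece, read by AlphaScreen after 30 min at room temperature.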
Pf growth 96h = Primary qHTS for delayed death inhibitors of the malarial parasite plastid, 96 hour incubation; Potency, µM (titrated, usually from 28.7 µM), actives largely listed as inhibitors; P. falciparum luciferase reporter growth, 96 h; actives 6.9% (n = 320,000)
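Infected RBCs, 2% Hct / 0.05% parasitemia final; luciferase-reporter P. falciparum; cpd 96 h, 37 C, 5% CO2; luciferase detection reagent; luminescence.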
Hits are given with their value; ! = not active in a repeat; [ ] = another dose, or the depositor's remark. The list is not random: actives were taken first. Their share in the collection is about 19%. Unless noted, the call rests on the fitted dose curve; in most records, active means well fitted curve in the direction sought with a large enough effect; inconclusive means small, poorly fitted or top-dose-only effect, or another doubt; inactive means no such curve, though single readings can be large; an effect the other way counts as inactive or inconclusive.

For CCOC(=O)CC1C(=O)NCCN1S(=O)(=O)c1ccc(NC(C)=O)cc1 (centres undefined) the results were Pf growth 48h inactive, SARS PLpro yeast inactive, Shiga inhibitor inactive, CHX counter inactive, AMA1-RON2 inh inactive and Pf growth 96h inactive.
Screening CC1(C)CC(=O)c2cc(OCC(=O)N3CCCCCC3)ccc2O1 returned Pf growth 48h inconclusive, SARS PLpro yeast inactive, Shiga inhibitor 80.0, CHX counter 56.8, AMA1-RON2 inh inactive and Pf growth 96h 13.1µM.
Cc1ccnc(NC(=O)C2CC(=O)N(c3ccc4c(c3)OCCO4)C2)c1 (centres undefined) was read as Pf growth 48h inactive, SARS PLpro yeast inactive, Shiga inhibitor 92.4, CHX counter 34.5, AMA1-RON2 inh inactive and Pf growth 96h inactive.
`CC(=O)N(C)c1cccc(-c2ccc3nnc(C)n3n2)c1` gave Pf growth 48h inactive[0.00184 µM], SARS PLpro yeast inactive, Shiga inhibitor inactive, CHX counter inactive, AMA1-RON2 inh inactive and Pf growth 96h inactive.
CCC(C(=O)O)n1nnc(-c2ccc(-c3ccc(OC)cc3)cc2)n1 (centres undefined) was read as Pf growth 48h inactive, SARS PLpro yeast inactive, Shiga inhibitor inactive, CHX counter inactive and AMA1-RON2 inh inactive.
Cc1c2cnn(CC(=O)NCCCN3CC(C)CC(C)C3)c(=O)c2c(C)n1Cc1ccccc1Cl (centres undefined) was read as Pf growth 48h 6.6µM, SARS PLpro yeast inactive, Shiga inhibitor inactive, CHX counter inactive, AMA1-RON2 inh inactive and Pf growth 96h inactive.
`COc1cccc(CN(C)C(=O)c2ccc3c(=O)n4c(nc3c2)CCC4)c1OC` gave Pf growth 48h inactive, SARS PLpro yeast inactive, Shiga inhibitor inactive, CHX counter 36.5, AMA1-RON2 inh inactive and Pf growth 96h inactive.
CC(=O)O[C@H]1CC(C)(C)C(=C=C/C(C)=C/C=C/C(C)=C/C=C/C=C(C)/C=C/C=C(\C)C(=O)C[C@@]23O[C@]2(C)C[C@@H](O)CC3(C)C)[C@](C)(O)C1 was read as Pf growth 48h 9.3µM, SARS PLpro yeast inactive, Shiga inhibitor inactive, CHX counter inactive, AMA1-RON2 inh inactive and Pf growth 96h inconclusive.
Screening Cc1[nH]nc(N=CC2=C(O)CC(c3ccco3)CC2=O)c1-c1ccccc1 (centres undefined) returned Pf growth 48h inconclusive, SARS PLpro yeast inactive, Shiga inhibitor inactive, CHX counter 13.7, AMA1-RON2 inh inactive and Pf growth 96h 7.38µM.
`CCC(C)Sc1cccc(-c2nc3ccc(C)cn3c2NC2CCCCC2)c1` (centres undefined) gave Pf growth 48h 8.3µM, SARS PLpro yeast inactive, AMA1-RON2 inh inactive and Pf growth 96h 13µM.
For O=C(Nc1cccc(Br)c1)c1ccc(CN2CCc3ccccc3C2)cc1 the results were Pf growth 48h inactive, Shiga inhibitor inactive, CHX counter 17, AMA1-RON2 inh inactive and Pf growth 96h 9.3µM.
Screening O=C(Cc1ccccc1)Nc1sc2c(c1C(=O)Nc1ccc(Cl)cc1)CCOC2 returned Shiga inhibitor inactive and CHX counter inactive.
Screening CC(C)S(=O)(=O)c1cnc(-c2cccnc2)nc1N returned Pf growth 48h inactive, SARS PLpro yeast inactive, Shiga inhibitor inactive, CHX counter inactive, AMA1-RON2 inh inactive and Pf growth 96h inactive.
`c1ccc(CCCNCC2COc3ccccc3O2)cc1` (centres undefined) gave Pf growth 48h inactive, SARS PLpro yeast inactive, Shiga inhibitor inactive, CHX counter inactive, AMA1-RON2 inh inactive and Pf growth 96h inactive.
`CCN(CC)CCN(C(=O)c1ccccc1OC)c1nc2ccc(F)cc2s1` gave Pf growth 48h inactive, SARS PLpro yeast inactive, Shiga inhibitor inactive, CHX counter 20, AMA1-RON2 inh inactive and Pf growth 96h inconclusive.
`COCCn1c(C)cc(C(=O)CSc2cc(C)c3ccc(OC)cc3n2)c1C` gave Pf growth 48h inactive, SARS PLpro yeast inactive, Shiga inhibitor inactive, CHX counter 18.2, AMA1-RON2 inh inactive[11.6 µM] and Pf growth 96h inconclusive.
For O=C1C2C3C=CC(C3)C2C(=O)N1Nc1c(Cl)cc(Cl)cc1Cl (centres undefined) the results were Pf growth 48h inactive, SARS PLpro yeast inactive, Shiga inhibitor inactive, CHX counter inactive, AMA1-RON2 inh inactive and Pf growth 96h inactive.
`C#CCn1c(=NC(=O)c2ccco2)sc2cccc(Cl)c21` gave Pf growth 48h inactive, SARS PLpro yeast inactive, Shiga inhibitor inactive, CHX counter 13, AMA1-RON2 inh inactive and Pf growth 96h inactive.
Screening CC12CC3CC(C)(C1)CC(N)(C3)C2 returned Pf growth 48h inconclusive, SARS PLpro yeast inactive, Shiga inhibitor inactive, CHX counter inactive, AMA1-RON2 inh inactive and Pf growth 96h 6.75µM!.
For O=[N+]([O-])c1cccc2c([N+](=O)[O-])cccc12 the results were Pf growth 48h inactive, SARS PLpro yeast inactive, AMA1-RON2 inh inactive and Pf growth 96h 5.9µM.
CC(=O)Nc1ccc(N=Nc2ccc(O)cc2)cc1 was read as Pf growth 48h inactive, SARS PLpro yeast inactive, Shiga inhibitor active, CHX counter 35, AMA1-RON2 inh inactive and Pf growth 96h inactive.
Screening CCOc1ccccc1NC(=O)CCS(=O)(=O)c1ccc2c(c1)CCN2C(C)=O returned Pf growth 48h inactive, SARS PLpro yeast inactive, Shiga inhibitor inactive, CHX counter inactive, AMA1-RON2 inh inactive and Pf growth 96h inactive.
For CCC1=NN(C(=O)Cc2ccc(OC)c(OC)c2)C(O)(C(F)(F)F)C1 (centres undefined) the results were Pf growth 48h inactive, SARS PLpro yeast inactive, Shiga inhibitor inactive, CHX counter inactive, AMA1-RON2 inh inactive and Pf growth 96h inactive.
COC(=O)CC(NS(=O)(=O)c1cccs1)c1ccc2c(c1)OCO2 (centres undefined) was read as Pf growth 48h inactive, SARS PLpro yeast inconclusive, Shiga inhibitor inactive, CHX counter inactive, AMA1-RON2 inh inactive and Pf growth 96h inactive.
Cc1cccc(Sc2ccc([N+](=O)[O-])cc2[N+](=O)[O-])n1 was read as Pf growth 48h inconclusive, SARS PLpro yeast inactive, Shiga inhibitor inactive, CHX counter inactive, AMA1-RON2 inh inactive and Pf growth 96h 8.3µM.
For O=C(Nc1cccc2ccccc12)c1ccc([N+](=O)[O-])s1 the results were Pf growth 48h 12µM, SARS PLpro yeast inactive, Shiga inhibitor inactive, CHX counter inactive, AMA1-RON2 inh inactive and Pf growth 96h 5.2µM.
For CCN(C[C@H]1N[C@@](C)(C(=O)OC)[C@H]2C(=O)N(Cc3ccccc3)C(=O)[C@@H]12)C(=O)Nc1ccc(F)cc1 the results were SARS PLpro yeast inactive and AMA1-RON2 inh inactive.
For O=C(Nc1cc(S(=O)(=O)N2CCOCC2)ccc1N1CCOCC1)c1ccc([N+](=O)[O-])s1 the results were SARS PLpro yeast inactive and AMA1-RON2 inh inactive.
Screening CCCN1CCC[C@@H]2Cc3cn[nH]c3C[C@H]21 returned Shiga inhibitor inactive and CHX counter inactive.
